PLCb3 inh: inhibitors of human phospholipase C beta3. Purified PLC-beta3, fluorogenic substrate, fluorescence. inhibition, % at 12.2 µM. Q01970. 0.18% of 370,000 active. AID 720704; in the data active = inhibition above about 11%;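 also: 0% = median of compound wells on plate and 100% = full blocker control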
LEDGF integ inh: blocks HIV-1 LEDGF/p75-dependent DNA integration; TR-FRET IN-LEDGF/p75 DNA integration, Eu/Cy5; inhibition, % at 3.7 µM; 0.64% of 370,000 active; AID 743269;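 active = inhibition above the screen-wide mean plus 3 SD, cut at about 13% in these data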;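 also: signal is the Cy5 over europium emission ratio at 671 and 618 nm; 0% = plate median of compound wells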
MBD2 DNA inh: blocks human MBD2 binding to methylated DNA | Q9UBB5 | TR-FRET, MBD2 binding to methylated oligonucleotide | inhibition, % at 4.4 µM | 0.31% of 370,000 active | AID 686964; in the data active = inhibition above about 13%
Target sequence (Q9UBB5 whole entry, looked up): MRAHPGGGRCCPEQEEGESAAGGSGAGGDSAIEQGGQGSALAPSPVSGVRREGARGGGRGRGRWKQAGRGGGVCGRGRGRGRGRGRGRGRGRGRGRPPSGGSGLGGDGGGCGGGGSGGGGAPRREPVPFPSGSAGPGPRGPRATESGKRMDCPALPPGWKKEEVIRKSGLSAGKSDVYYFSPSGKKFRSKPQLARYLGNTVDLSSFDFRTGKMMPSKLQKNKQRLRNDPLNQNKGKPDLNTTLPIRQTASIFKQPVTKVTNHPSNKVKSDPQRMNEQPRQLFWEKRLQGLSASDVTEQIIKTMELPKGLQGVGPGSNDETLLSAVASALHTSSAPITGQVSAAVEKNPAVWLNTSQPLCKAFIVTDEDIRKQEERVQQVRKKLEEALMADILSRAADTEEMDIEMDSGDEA
UHRF1 binding: human UHRF1 methylated DNA binding inhibitors; AID 687016; UHRF1 binding to methylated oligo, TR-FRET; inhibition, % at 4.4 µM; Q96T88; 0.75% of 370,000 active; in the data active = inhibition above about 21%;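 also: UHRF1 SRA domain binding a hemimethylated CpG hairpin DNA probe; 0% = median of test compound wells and 100% = reference inhibitor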
PLC-gamma1 inh: PLC-gamma1 (human) inhibition, primary screen. purified PLC-gamma1, fluorogenic substrate, fluorescence. inhibition, % at 12.2 µM. AID 720700. 0.84% of 370,000 active; in the data active = inhibition above about 9.5%
An asterisk follows results filed as active. An excerpt weighted towards active compounds, which were near 2.3% of everything screened.

SMILES	PLCb3 inh	LEDGF integ inh	MBD2 DNA inh	UHRF1 binding	PLC-gamma1 inh
CCC(C(=O)OCc1csc(CC(=O)Nc2ccccc2C)n1)c1ccccc1 (configuration not stated)	-5.8	6.5	-3.1	-3.7	-2.9
COC(=O)c1cc(OC)c(OC)cc1NC(=S)N1CCCC(CO)C1 (configuration not stated)	-1.5	-4.8	0.6	-2.1	-1.0
Cc1cccc(-c2cccc3c4c([nH]c23)[C@@H]2C[C@H](N(C)C(=O)c3ccccc3C)[C@H]([C@H](C)O)C(=O)N2CC4)c1	2.3	2.5	-2.9	-1.1	0.1
Cc1[nH]n(-c2cccc(Cl)c2)c(=O)c1-c1ccccc1	-29.8	-1.3	-2.9	38.7*	4.8
O=[N+]([O-])c1cc(Br)cc(/C=N/n2cnnc2)c1O	-0.2	1.3	-12.3	39.9*	-1.6
CC(CCN1CCC(C(O)(c2ccccc2)c2ccccc2)CC1)Oc1ccc(OC(F)(F)F)cc1 (configuration not stated)	4.4	-2.5	-2.6	0.1	2.2
Cc1cc(-c2ccccc2)c2c(=O)[nH][nH]c2n1	0.3	-1.9	-1.8	48.8*	-1.5
Cc1cccc(Cl)c1NC(=O)N(C)c1ccccc1	4.6	0.1	-1.2	2.9	11.7*
Cc1ccc2nc(-c3ccc(NC(=O)CSc4nnc(-c5cc(-c6ccc(F)cc6)n[nH]5)n4N)cc3)sc2c1	-38.7	0.7	1.5	-1.6	-29.1
CCc1nn(CC(=O)NCCCN(CC)Cc2ccccc2)c(=O)c2cc3sccc3n12	2.8	1.3	-14.0	-1.3	10.6*
c1ccc(Cn2ccc3ccc(-c4ccc5ccn(Cc6cccc(-c7cccs7)c6)c5c4)cc32)cc1	-50.4	-1.7	1.8	-0.5	-37.1
N#Cc1ccccc1CN1C(=O)S/C(=C/c2cccn2-c2ccc(C(=O)O)cc2)C1=O	0.1	4.7	8.7	10.2	-3.2
CCOC(=O)c1[nH]ncc1CN1CCCC(C(=O)c2ccc(SC)cc2)C1 (configuration not stated)	3.5	1.3	-6.1	2.8	3.9
CN(C(=O)CCc1nnc(CCCCc2ccccc2)o1)C1CC(C)(C)NC(C)(C)C1	-5.1	3.2	7.0	45.6*	3.1
CC(=O)c1cc(-c2ccccc2)n(CC(=O)NCc2ccccc2)c1C	2.3	6.6	-2.2	-0.8	3.3
CC(=O)N1CCc2cc(S(=O)(=O)NCCC(=O)N(C)Cc3ccccc3F)ccc21	-4.7	1.9	8.0	3.2	1.3
CCCCN(C)CCCNC(=O)Cn1cc2c(n1)-c1c(oc(C(=O)N3CCCC3)c1C)CC2	-18.0	-0.7	2.2	53.1*	-15.2
CCCCCCNC(=O)C1CSCCS(=O)(=O)N1Cc1ccc(OC)cc1 (configuration not stated)	0.6	0.5	2.2	-4.8	-1.1
Nc1ncnc(Nc2ccccc2)n1	0.3	0.4	0.5	0.1	0.7
Cc1c(C)n(Cc2ccccc2)c2ccc(C(=O)OCCCN(C)C)cc12	-15.9	0.2	-4.0	1.4	-15.0
O=C(NN1C(=O)/C(=C\c2cccnc2)SC1=S)c1ccco1	-3.3	4.6	9.9	47.1*	0.6
CCOc1cc(CCNC(=O)c2cc3sccc3n2CC)ccc1OC	2.5	-0.4	2.1	0.8	-2.1
COc1ccc(-c2sc3cc(OC)c(OC)cc3c2C#CCO)cc1	-60.3	3.3	6.7	21.9*	-39.7
COc1ccc(C(=O)C2CCCN(C(=O)Cn3ccc(C)n3)C2)cc1OC (configuration not stated)	-5.0	5.3	-3.9	-2.1	3.3
Cc1cc(C)c(N=Cc2c(O)n(-c3nccs3)c(=O)c3ccccc23)c(C)c1	-31.5	-0.2	5.6	27.3*	-23.7
SMILES	PLCb3 inh	LEDGF integ inh	MBD2 DNA inh	UHRF1 binding	PLC-gamma1 inh
O=C(CCSCc1ccccc1Cl)NC1CCCC1	3.5	-2.3	11.1	23.7*	2.7
COc1ccc(-c2sc3cc(OC)c(OC)cc3c2C#CC(C)(C)O)cc1	-47.8	0.0	6.3	12.5	-33.1
Cc1cc(C)cc(NC(=O)O[C@@H]2CC[C@@]34CCCN3C(=O)CCC[C@H]4C2)c1	2.5	0.4	-3.1	0.3	0.2
CCSc1cc(N2CCCC2)nc(-c2ccc(C)cc2)n1	4.7	4.4	-5.8	-1.0	4.4
COC(=O)c1ccc(NC(=O)C2CC3CCC2C3)cc1 (configuration not stated)	0.8	6.1	2.0	3.9	5.5
Cc1ccc(Cc2c(-c3ccc(C)cc3)nc3cc(C)ccn23)cc1	-51.5	0.2	5.5	23.1*	-38.2
O=C(Nc1ccc(-c2nc3ccccc3c(=O)o2)cc1)c1ccco1	-7.0	-0.9	6.6	21.4*	-9.1
CCOC(=O)c1c(-c2ccccc2)c2cc(OC)ccc2n1CCCN(C)C	-495.4	-2.8	-1.2	26.0*	-385.4
CCCC(=O)N(c1ccc(C(=O)O)cc1)c1nc(-c2ccccc2)c(C)s1	3.9	3.2	13.1	41.0*	3.8
C[C@H](O)[C@@H]1C(=O)N2CCc3c([nH]c4c(-c5ccc6c(c5)OCO6)cccc34)[C@@H]2C[C@@H]1N(C)C(=O)OCc1ccccc1	-1.3	-0.5	-4.0	-3.0	-4.8
CCOc1ccc(-n2c(SCC(=O)Nc3ccc(S(=O)(=O)Nc4cc(C)nc(C)n4)cc3)nnc2-c2ccc(OC)cc2)cc1	-1.8	-3.8	-2.5	0.1	2.5
Cc1ccccc1CC(=O)Nc1nnc(-c2cccnc2)s1	0.7	-2.2	-1.5	-1.6	-1.9
CCCCCCCCNS(=O)(=O)CC1NCc2cc(F)ccc21 (configuration not stated)	-9.6	0.2	2.0	-7.3	-8.6
O=C(CN1CCN(c2ccccn2)CC1)NC1CCCC1	-1.1	1.1	10.3	24.1*	-0.1
COc1ccc(NC(=O)c2ccc(NC(=O)CN(C)CC(=O)Nc3c(C)cccc3C)cc2)cc1	-10.0	1.2	0.0	21.6*	-1.1
CCOC(=O)[C@]12CCCC3=C1N(CCC3)C(=O)[C@@H](CC(=O)N1CCCCC1)C2	2.5	2.3	-3.2	1.2	2.6
Cc1ccn2c(CC(C)(C)C)c(-c3ccc(F)cc3)nc2c1	-7.0	8.0	3.8	21.8*	-0.7
CN(CCc1ccccn1)C(=O)c1cc2ccccn2n1	-4.7	-2.1	0.7	4.2	-1.7
Cc1ccn2c(Cc3ccccc3)c(-c3ccccc3)nc2c1	-28.7	2.4	7.8	21.4*	-18.2
O=C1c2cccnc2C(=O)N1Cc1ccccc1	5.2	2.1	-4.0	1.1	3.9
CCN(CC)CC(O)COc1ccccc1C(=O)CCc1ccccc1 (configuration not stated)	1.6	-1.3	-0.7	-0.3	0.6
Cc1ccc(Cc2c(-c3ccc(Cl)cc3)nc3cc(C)ccn23)cc1	-0.7	4.1	1.0	21.5*	-6.0
COC(=O)c1c(-c2c(Cl)cccc2Cl)noc1C(=O)NN	-12.8	-1.4	1.6	-0.4	-2.4
Cc1c(NC(=O)C2CCCN(S(=O)(=O)c3ccc(Br)s3)C2)c(=O)n(-c2ccccc2)n1C (configuration not stated)	-0.3	-1.1	-2.8	-0.6	-0.6
CCOc1cc(C(=O)NC)cc(Br)c1OCc1ccccc1	-0.6	5.9	-6.7	48.4*	3.2
COc1ccc(C)cc1NC(=O)CNC(c1ccccc1)c1ccccc1	1.3	3.9	1.3	-2.2	1.0

Compound activity as filed in PubChem.
